Screening data deposited in PubChem BioAssay by The Scripps Research Institute Molecular Screening Center.
MITF primary: MITF inhibitors, primary screen, biochemical, AlphaScreen, human; Microphthalmia-associated transcription factor (Homo sapiens), O75030; inhibition, % at 2.6 µM; hit rate 0.91% among 650,000; AlphaScreen MITF homodimerization, bead proximity signal; in the data active means inhibition above about 50%;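 further: 0% = vehicle wells with protein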
FBW7 act: FBW7 E3 ligase activators, primary screen, biochemical, AlphaScreen, human. AlphaScreen FBW7–phospho-cyclin E peptide binding, activator screen. normalized activity (activation), % at 26.1 µM. hit rate 0.13% among 650,000. AID 1259310, 2017; in the data active means normalized activity above about 1.9%;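 further: purified mutant Fbw7 with reduced substrate affinity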
TEAD-YAP block: TEAD-YAP interaction inhibition, primary screen, TEAD-YAP interaction inhibitor project, luminescence, HEK-TIYL cells; inhibition, % at 9.12 µM; TEAD-Gal4/YAP UAS-luciferase luminescence; hit rate 1.4% among 640,000; AID 1259422, 2018; in the data active means inhibition above about 32%;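 further: 0% = median of test compound wells and 100% = reference inhibitor wells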
GPR151 activ: activators of human GPR151, primary screen, cell-based, PathHunter beta-arrestin, luminescence | G-protein coupled receptor 151 (Homo sapiens), Q8TDV0 | activation, % at 11.2 µM | AID 1508602, 2020 | PathHunter beta-arrestin GPR151 cells | hit rate 1% among 650,000; in the data active means activation above about 4.9%;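 further: 0% = median of compound wells and 100% = cells with positive control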
Target sequence (Q8TDV0 whole entry, looked up): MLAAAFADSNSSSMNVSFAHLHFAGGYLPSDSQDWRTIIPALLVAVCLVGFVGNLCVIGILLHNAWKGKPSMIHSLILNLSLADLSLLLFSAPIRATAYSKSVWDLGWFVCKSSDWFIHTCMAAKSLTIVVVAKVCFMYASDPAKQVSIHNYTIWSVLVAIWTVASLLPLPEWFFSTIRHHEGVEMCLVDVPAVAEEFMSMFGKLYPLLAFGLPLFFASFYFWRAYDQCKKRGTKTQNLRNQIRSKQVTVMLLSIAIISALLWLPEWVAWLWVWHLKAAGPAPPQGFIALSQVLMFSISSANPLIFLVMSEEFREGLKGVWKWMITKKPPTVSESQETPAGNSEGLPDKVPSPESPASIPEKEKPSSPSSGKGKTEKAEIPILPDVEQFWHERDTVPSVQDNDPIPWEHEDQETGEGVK
GPR151 confirm: GPR151 activators, triplicate retest, confirmation, cell-based, PathHunter beta-arrestin, luminescence | 6,700 tested, under 10 active | activation, % at 11.2 µM | GPR151 PathHunter beta-arrestin cells, 90 min; % of EA-reagent control over plate median | shares compounds with GPR151 activ | AID 1508609, 2020;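 active means mean percent activation across replicates above the confirmation screen cutoff of 4.91%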
GPR119 ag: GPR119 activators in beta-arrestin cells, counter-screen for GPR151 activator project, cell-based, PathHunter beta-arrestin, luminescence, triplicate | shares compounds with GPR151 activ | 90 min; 0 = compound-well median, 100 = enzyme-acceptor control | activation, % at 11.2 µM | hit rate 0.3% among 6,700;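 active means mean percent activation in the counterscreen above 29.09%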;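 further: counterscreen on off-target GPR119 to flag nonselective hits from the GPR151 activator screen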
* hit, by the source's call; · = no result given. A selection: hits, their analogues and other compounds. The true share with any hit is near 3.5%.

SMILES	MITF primary	FBW7 act	TEAD-YAP block	GPR151 activ	GPR151 confirm	GPR119 ag
CC(=O)Nc1ccc(S(=O)(=O)Nc2nnc(-c3ccc(F)cc3)s2)cc1	0.0	-0.1	-6.8	6.7*	1.6	7.1
CC(C)c1ccc(/C=C/c2cc(=O)n3ccsc3n2)cc1	-5.5	0.1	5.1	-1.1	·	·
COc1ccc(Cl)cc1NC(=O)CCc1nnc2ccc(N3CCN(C)CC3)nn12	-10.9	-0.1	-1.7	5.1*	0.1	2.4
O=C1CCCN1CCn1cnc2c(NCCN3CCOCC3)nc(-c3ccc(N4CCOCC4)nc3)nc21	0.7	0.1	-14.2	-0.1	·	·
CCCCC(=O)N/N=C/c1cccc(OC)c1OC	-16.1	0.2	-0.6	0.5	·	·
COc1ccc(S(=O)(=O)NC(CC(=O)NCCCN2CCOCC2)C(C)C)cc1 (stereo not drawn)	-1.9	-0.2	3.2	-1.7	·	·
CC1CCCCN1C(=O)COc1ccc(S(=O)(=O)N2CCCC2)cc1[N+](=O)[O-] (stereo not drawn)	19.6	0.3	1.6	0.1	·	·
C/C(=N\NC(=O)c1ccc(N(C)S(=O)(=O)c2ccccc2)cc1)c1ccccc1	12.3	0.1	3.4	1.0	·	·
O=C(O)c1ccccc1NC(=O)C1COc2ccccc2O1 (stereo not drawn)	0.1	0.0	3.3	-8.1	·	·
CN1CCN(CCCN2c3ccccc3Sc3ccc(S(=O)(=O)N(C)C)cc32)CC1	-5.4	-0.1	·	5.4*	-0.8	-7.4
Cc1nc(SCC(=O)NNC(=O)c2cccs2)n[nH]1	10.3	0.5	-0.5	5.8*	-0.3	1.2
Cc1ccc2nc(-c3cccc(NC(=S)NC(=O)c4ccco4)c3)oc2c1	-5.7	0.1	-53.7	-1.8	·	·
CC(=O)Nc1ccc(NS(=O)(=O)c2ccc3cc(C)ccc3c2)cc1	14.2	0.2	13.1	-1.8	·	·
Cn1cc(CC(=O)NCCN2CCN(Cc3ccccc3)CC2)c2ccccc21	-12.7	-0.1	4.0	5.2*	-1.4	-9.4
CN(C)CC(C)(C)CNCC(=O)Nc1cc(C(F)(F)F)cc(C(F)(F)F)c1	40.0	-0.3	5.2	6.0*	-0.5	0.5
Cc1ccc(N2C(=O)C3CC=CC(C)C3C2=O)cc1 (stereo not drawn)	7.2	0.3	-17.3	11.7*	-0.2	-4.5
O=C(Nc1ccc(N2CCOCC2)cc1)c1ccnc(N2CCC(N3CCOCC3)CC2)c1	5.9	0.0	7.7	0.9	·	·
COc1cc(NC(=O)CSc2ccc(C(=O)O)cn2)ccc1-n1cnnn1	7.6	-0.1	9.6	8.2*	-0.2	2.6
CCOc1cc(C)c(Cl)cc1S(=O)(=O)n1ccnc1C	7.9	-0.2	1.5	0.8	·	·
O=C(O)COc1ccc(NC(=O)C(c2ccccc2)c2ccccc2)cc1	10.2	0.1	-10.3	4.9*	-1.4	-12.7
O=C(Nc1ccccc1C(=O)NCCc1ccccc1)c1ccccc1Cl	31.4	0.1	13.1	1.1	·	·
CCNS(=O)(=O)c1ccc(Cl)c(OC)c1	-5.4	0.0	-5.5	8.0*	-0.1	-0.3
Cc1c(C(=O)Nc2ccccc2Cl)sc2ncn(Cc3ccccc3Cl)c(=O)c12	4.5	0.0	-8.1	1.1	·	·
COC(=O)C1=CN(Cc2ccc(F)cc2)C=C(C(=O)OC)C1c1cccc(F)c1	8.3	-0.2	-2.5	-0.4	·	·
CSCCCNC(=O)Cn1nnnc1CN1CCCCCC1	7.1	0.1	2.6	13.4*	0.2	3.0
SMILES	MITF primary	FBW7 act	TEAD-YAP block	GPR151 activ	GPR151 confirm	GPR119 ag
CCOC(=O)c1cc(C(=O)NNC(=O)/C=C/C(=O)O)c(C)nc1C	5.6	-0.1	-2.3	5.3*	0.5	-5.2
Cn1c2c(c(=O)n(C)c1=O)C(c1ccccc1Cl)CC(=O)N2 (stereo not drawn)	10.4	0.0	5.4	8.6*	0.4	9.6
c1ccc(-c2cc(N3CCCCC3)nc(-c3cccnc3)n2)nc1	4.1	0.1	18.0	1.1	·	·
COC(=O)COc1ccc(NC(=O)c2cccc([N+](=O)[O-])c2C)cc1	20.8	0.0	7.6	1.6	·	·
COc1ccc(/C(C)=N/NC(=O)C(C)Nc2cccc(C)c2)cc1 (stereo not drawn)	12.1	0.2	12.8	1.1	·	·
COc1ccc(CCNC2CC(=O)N(c3ccc(F)cc3)C2=O)cc1 (stereo not drawn)	4.7	-0.1	-8.1	0.2	·	·
CCCCn1c(=O)c2c(nc3n(-c4ccc(C(=O)OCC)cc4)c(C)cn23)n(C)c1=O	14.7	0.3	6.4	5.6*	1.3	-10.5
CCc1nnc(NC(=O)CN2CCC(O)(c3ccccc3OC)CC2)s1	2.6	-0.1	1.4	6.5*	0.8	6.8
Cc1cc(C)cc(N=C2NC(=O)/C(=C/c3ccc(OCc4ccc(Br)cc4)c(Br)c3)S2)c1	-0.6	-0.1	-11.8	0.3	·	·
CC1CC(C)CN(C(=O)c2ccc(N3CC4CC(C3)c3cccc(=O)n3C4)c(NC(=O)c3ccc(F)cc3)c2)C1 (stereo not drawn)	-8.1	0.0	-6.5	6.3*	-0.3	5.2
Cc1cccc(NC(=O)NCC(c2ccc3c(c2)CCN3C)N2CCN(C)CC2)c1 (stereo not drawn)	8.4	-0.2	-8.2	5.0*	0.4	13.5
O=C(Nc1ccon1)c1cnc2ccccn2c1=O	-5.2	-0.4	-25.3	-0.1	·	·
O=C(CCCn1c(=O)c2cccn2c2ccccc21)NC1CCN(Cc2ccccc2)CC1	-5.9	0.0	-3.6	-0.2	·	·
CN(C)c1ncc(CN2CCN(CCc3ccccc3)C(CCO)C2)s1 (stereo not drawn)	9.7	-0.2	9.9	9.8*	-0.1	4.7
COc1c(Cl)cc(C(=O)NCc2ccc3c(c2)OCO3)cc1Cl	-0.3	0.2	-6.4	5.9*	-0.5	-8.5
CN(NS(=O)(=O)c1ccc2ccccc2c1)c1ccccc1	5.2	0.0	-0.2	7.6*	0.5	1.4
O=C(Cc1ccccc1)Nc1cnn(-c2cccc(C(=O)Nc3cccc(CN4CCOCC4)c3)c2)c1	-6.8	-0.1	4.0	5.2*	-0.4	-1.9
N#CC(C#N)=C1C=CC=CN1/C(=C\c1ccccc1)C(=O)c1ccccc1	12.1	0.8	-5.0	1.0	·	·
CCNC(=S)NCCc1ccc(Cl)cc1	10.8	0.2	-22.2	5.5*	-0.1	2.5
CCOC(=O)c1c(N2C(=O)c3ccccc3C2=O)sc(C)c1C	-3.3	-0.2	9.5	-1.5	·	·
COC(=O)c1ccc(C(=O)Nc2sc3c(c2C(=O)OC)CCN(C(C)C)C3)cc1	-6.3	0.1	-3.4	-2.6	·	·
COC(=O)c1ccc(NC(=O)Cn2cnc3c(cnn3-c3cccc(C)c3C)c2=O)cc1	0.5	0.0	8.6	8.8*	0.9	9.0
Cc1ccccc1NC(=O)C(=O)NCC(c1ccc2c(c1)OCO2)N1CCN(C)CC1 (stereo not drawn)	1.5	-0.2	-9.7	5.7*	-0.5	-5.2
